Screening data (PubChem BioAssay)
DT40 TDP1 no CPT – qHTS for Inhibitors of human tyrosyl-DNA phosphodiesterase 1 (TDP1): qHTS in cells in absence of CPT; Potency, µM (series often up to 46.2 µM), without a hit: top-dose activity change, negative = growth inhibition, hits mostly inhibitors; AID 686978, 2013; DT40 Tdp1-/- hTDP1 cells, no CPT, ATP luminescence, 48 h; 420,000 tested, 15% active; note: potency is the fitted concentration of half-maximal effect; % is set by controls: 0 for no effect and ±100 for the full control effect; nearly all actives have a fitted effect of over 55% in size
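Stably hTDP1-transfected Tdp1-null chicken DT40 cells were treated with library compounds minus camptothecin and grown for at least 48 hr at 37 °C, after which cellular ATP was quantified by luminescence.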
HepG2 tox – qHTS for Inhibitors of TGF-b: Cytotox Counterscreen. HepG2 CAGA-GFP viability, ATP luminescence, 18 h. Potency, µM (top dose mostly 46.1 µM), inactives show at the top dose activity change, negative = cytotoxicity, hits mostly cytotoxic. 410,000 tested, 0.76% active. AID 588856, 2011; note: potency is the fitted concentration of half-maximal effect
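CellTiter-Glo luminescence gave cytotoxicity after 18 hours at 37 degrees C. The cells were HepG2 CAGA-GFP in 1% FBS DMEM, stimulated with 500 pg/mL TGF-beta after compound addition. %Activity was normalised to no-cell wells (complete cell-killing) and DMSO (no toxicity), and curves were fitted and classified.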
IL1B secr inh – qHTS for Inhibitors of Inflammasome Signaling: IL-1-beta AlphaLISA Primary Screen; AID 743279, 2014; 360,000 tested, 4.7% active; activity change, % at 57.5 µM; THP-1 LPS/ATP IL-1B secretion, AlphaLISA, 16 h; active compounds read low; in the data active = activity change below about -50%; inconclusive = mostly about -30% to -49%; note: % is set by controls: 0 for no effect and ±100 for the full control effect
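THP-1 cells pretreated 1 hr with compounds (up to 57.5 uM final), then stimulated with LPS (250 ng/mL final) plus ATP (1.25 mM final); secreted IL-1B measured by AlphaLISA after 16 hr, decreased signal indicating inhibition.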
TDP1 cell CPT – qHTS for Inhibitors of human tyrosyl-DNA phosphodiesterase 1 (TDP1): qHTS in cells in presence of CPT; chicken DT40 Tdp1-/-;hTDP1 cells + 20 nM CPT, ATP luminescence, 48 h; 420,000 tested, 12% active; Potency, µM (doses to about 46.2 µM), inactives show at the highest dose activity change, negative = growth inhibition, actives largely listed as inhibitors; note: potency is the fitted concentration of half-maximal effect; % is set by controls: 0 for no effect and ±100 for the full control effect; nearly all actives have a fitted effect of over 55% in size
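Cell growth measured by CellTiter-Glo luminescence after a minimum 48 h, 37 C compound exposure with 20 nM CPT in Tdp1-knockout DT40 cells stably expressing hTDP1, seeded 400/well; qHTS titration format.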
TGFb SMAD3 inh – qHTS for Inhibitors of TGF-b; 410,000 tested, 1.2% active; HepG2 CAGA-GFP TGF-b/SMAD3 reporter, GFP fluorescence, 18 h; TGF-beta stimulated, 500 pg/mL final; Potency, µM (titrated, usually from 46.1 µM), for the others: at the top dose activity, negative = inhibition, usual class: inhibitors; AID 588855, 2011; note: potency is the fitted concentration of half-maximal effect; % is set by controls: 0 for no effect and ±100 for the full control effect; nearly all actives have a fitted effect of over 65% in size
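HEPG2 CAGA-GFP, 1000 cells/well; 2 h settle, 37 C; cpd via pin tool; TGF-b 500 pg/mL final; 18 h, 37 C; GFP imaging ex488/em500-530; %Activity normalised to -TGF-b and +DMSO controls; CRC fit, curve class.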
S-ASM inh – Inhibitors of Secretory Acid Sphingomyelinase (S-ASM): qHTS; placental ASM, HMU-PC fluorogenic substrate, 60 min; 340,000 tested, 0.006% active; AID 504937, 2011; Potency, µM (highest dose often 57.5 µM), inactives show top-dose activity change, negative = inhibition, most hits filed as inhibitors; Sphingomyelin phosphodiesterase (Homo sapiens), P17405; note: potency is the fitted concentration of half-maximal effect
Target sequence (P17405 47-631 limits assumed): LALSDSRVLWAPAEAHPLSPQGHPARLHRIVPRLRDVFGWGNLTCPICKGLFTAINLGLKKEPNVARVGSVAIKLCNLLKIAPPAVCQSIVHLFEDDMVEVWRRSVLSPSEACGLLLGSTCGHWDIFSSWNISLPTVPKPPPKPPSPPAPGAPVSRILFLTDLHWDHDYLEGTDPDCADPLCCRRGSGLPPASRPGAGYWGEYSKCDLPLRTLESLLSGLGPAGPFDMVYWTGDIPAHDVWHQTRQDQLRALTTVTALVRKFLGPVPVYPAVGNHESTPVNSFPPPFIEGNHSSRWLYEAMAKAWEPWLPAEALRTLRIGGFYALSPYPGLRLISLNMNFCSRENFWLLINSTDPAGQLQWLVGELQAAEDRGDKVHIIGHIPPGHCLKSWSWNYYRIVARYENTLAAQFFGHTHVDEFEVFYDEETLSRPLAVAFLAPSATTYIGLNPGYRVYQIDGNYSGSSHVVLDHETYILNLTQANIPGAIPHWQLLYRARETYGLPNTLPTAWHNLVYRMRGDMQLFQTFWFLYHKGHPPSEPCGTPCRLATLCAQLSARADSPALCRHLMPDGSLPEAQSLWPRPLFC
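Human placenta-derived ASM preincubated with compound 10 min at room temperature, then reacted with 9 uM (final) fluorogenic HMU-PC substrate for 60 min at 37 C. Stop solution raises pH to 10; fluorescence read at Ex 386/Em 447 nm.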
* hit, by the source's call; ? = inconclusive; nt = not tested or not shown; [ ] = dose if it differs, or a comment. A selection: hits, their analogues and other compounds. The true share with any hit is near 19%. Unless noted, calls come from the whole dose curve; as a rule, active = well fitted curve in the direction sought with a large enough effect; inconclusive = small, poorly fitted or top-dose-only effect, or another doubt; inactive = no such curve, though single readings can be large; an effect the other way counts as inactive or inconclusive.

SMILES | DT40 TDP1 no CPT | HepG2 tox | IL1B secr inh | TDP1 cell CPT | TGFb SMAD3 inh | S-ASM inh
CC(Oc1ccccc1)C(=O)N[C@@H]1C(=O)N2C(C(=O)OCC3CCCCC3)C(C)(C)S[C@H]12 (stereo not given in full) | -11% | -4% | nt | -7% | ? | nt
Cc1ccc(C)c(NC(=O)CCc2c(C)n(C)c3cc(-c4ccccc4C)nn3c2=O)c1 | 15µM* | -32% | nt | 21µM* | ? | nt
O=C(Nc1cc(OC(=O)C(F)(F)F)c2nonc2c1OC(=O)C(F)(F)F)C(F)(F)F | 11µM* | -78% | nt | 10µM* | ? | nt
COc1cccc(NC(=O)CSc2nc3ccc(NC(=O)c4ccco4)cc3s2)c1 | 18µM* | -45% | nt | 13µM* | ? | nt
Cc1ccc(NC(=O)c2cc3ccccc3cc2O)cc1 | ? | -42% | -9 | 16µM* | ? | 1%
Cc1nonc1C(=O)N1CCCC(Nc2ccc(C(C)C)cc2)C1 (stereo not given) | 2.3µM* | -19% | 0 | 33% | -11% | 1%
Cc1ccc(CS(=O)(=O)c2cn(CC(=O)Nc3ccon3)c3ccccc23)cc1 | ? | 2% | -18 | 15% | 5% | -5%
COc1ccc(CC(=O)NCCc2csc(-c3cccc(F)c3)n2)cc1OC | ? | -8% | nt | -19% | -4% | nt
O=c1c(-c2c(O)cc(O)c3c2O[C@H](c2ccc(O)cc2)CC3)c(-c2ccc(O)cc2)oc2cc(O)cc(O)c12 | 5.2µM* | -47% | 50 | ? | ? | ?
CCCCOc1ccc(C2=NC(c3cccs3)=Nc3ccc(CC)cc3N2)cc1 | ? | -20% | nt | 21µM* | -6% | nt
Cc1nc(SCC(=O)NCC2CCCO2)c2c3c(sc2n1)CCC3 (stereo not given) | -16% | -12% | -9 | -16% | -10% | 0%
COc1ccc(-c2ccc3[nH]c4c(c3c2)CCN2C(=O)[C@@H]([C@H](C)O)[C@@H](N(C)C(=O)Nc3cc(Cl)cc(Cl)c3)C[C@@H]42)cc1 | 15µM* | -41% | ? | 23µM* | ? | nt
COc1ccc(S(=O)(=O)CC(=O)c2cc3cc(Br)ccc3oc2=O)cc1 | 12µM* | -61% | 3 | ? | 13µM* | -3%
COC1=CC(=O)c2ccccc2C1=O | 4.1µM* | 2.2µM* | 9 | 3.7µM* | 1.4µM* | -1%
Cn1c(=O)[nH]c(N)c(Br)c1=O | ? | -4% | 0 | -30% | 7% | 2%
O=C(NC1CC1)c1ccc(CSCc2ccc(Cl)cc2)o1 | 21µM* | -36% | -15 | ? | -22% | nt
CN(Cc1c(F)cccc1Cl)C(=O)C1=CC=CN2CCS(=O)(=O)N=C12 | 21% | 0% | 3 | -16% | -2% | 4%
CCN(Cc1cnn(C)c1)C(=O)c1ccc2nc(Cc3cccc(Cl)c3)oc2c1 | 23µM* | -19% | 0 | 23µM* | -30% | 2%
O=Nc1ccc(NO)c2ccccc12 | 13µM* | -155% | -7 | ? | 13µM* | nt
NC(=O)N/N=C\c1cc(Br)ccc1O | ? | -27% | -9 | -10% | -3% | 461%
CCOc1ccc2oc(C(=O)NC3CCN(Cc4ccccc4)CC3)c(C)c2c1 | 5.2µM* | -33% | -64* | 3.7µM* | ? | -6%
COCCCNCCCOc1ccc(Cl)cc1C(C)(C)C | 18µM* | 16µM* | -89* | 12µM* | ? | 5%
CCOC(=O)C1CN(S(C)(=O)=O)c2cc(CC(=O)OC)ccc2O1 (stereo not given) | 11% | -4% | -101* | 8% | -6% | 2%
Cc1ccc(-c2nnc(SCC(N)=O)nc2-c2ccc(C)cc2)cc1 | ? | -20% | 11 | ? | 4% | -6%
CCN(CC(=O)Nc1ccc(NC(C)=O)cc1)C(=O)/C=C/c1ccco1 | 0% | -1% | 4 | -28% | ? | nt
SMILES | DT40 TDP1 no CPT | HepG2 tox | IL1B secr inh | TDP1 cell CPT | TGFb SMAD3 inh | S-ASM inh
Cc1c(S(=O)(=O)c2cccc(Cl)c2)nnn1-c1cccc(C(F)(F)F)c1 | ? | -17% | nt | ? | -21% | nt
CCOC(=O)Cc1cc(-c2ccccc2)nc2ccc3ccccc3c12 | 13µM* | -5% | 28 | ? | 6% | -3%
CC(CCc1ccccc1)N1CCN(C)CC1 (stereo not given) | -23% | 8% | 2 | 26% | 10% | 2%
CCn1c(=O)cc(OCC(=O)NCc2ccc(F)cc2Cl)c2ccccc21 | 23µM* | -44% | nt | ? | -24% | nt
Cc1ccc(NC(=O)C2CCCN(S(=O)(=O)c3ccc4c(c3)oc(=O)n4C)C2)cc1Cl (stereo not given) | ? | -4% | nt | ? | ? | nt
COc1ccc(OC)c(N(CC(=O)NC2CCCCCC2)S(=O)(=O)c2ccc(C)cc2)c1 | 23µM* | -13% | -4 | 23µM* | ? | nt
O=C(NCC1Cc2cccc(-c3cncnc3)c2O1)C1CC1 (stereo not given) | -22% | nt | nt | 3%[9.04 µM] | nt | nt
COc1ccc(N2CCN(CC(=O)c3ccc(O)c(C)c3O)CC2)cc1 | 21µM* | -23% | 8 | ? | 15% | -8%
Cc1cccc(OCc2nc(C#N)c(N3CC(C)CC(C)C3)o2)c1 (stereo not given) | ? | -14% | -10 | 6.5µM* | -17% | -1%
Cc1ccc(NC(=S)N2CCC(c3ccc(C)cc3)C2)cc1 (stereo not given) | ? | -20% | -16 | ? | -8% | -2%
O=C(N/N=C/c1ccccn1)c1cc(-c2ccc3ccccc3c2)n[nH]1 | ? | -13% | 34 | ? | ? | -27%
